CYP2C19 activ: activators of human cytochrome P450 2C19. P33261. recombinant CYP2C19, luciferin-H EGE luminescence; active compounds read high; 0 = fully inhibited enzyme, 1 = untreated enzyme. activation factor at 5 µM. 96,000 tested, under 10 active;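 active = activation factor of at least 2 at 5 µM in the primary screen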;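 note: 0 = wells with 2.5 mM tranylcypromine and 1 = vehicle-only wells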
CYP2C19 inhib: inhibitors of human CYP2C19 | P33261 | CYP2C19 Supersomes, luciferin-H EGE luminescence, 30 min | inhibition, % at 5 µM | 96,000 tested, 21% active;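 active = CYP2C19 inhibition above a set limit at 5 µM in the primary screen, cut at about 50% in these data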;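 note: plate controls were negative control wells for no effect and 2.5 mM tranylcypromine positive control for full effect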
CYP2C9 activ: activators of human CYP2C9; activation factor at 5 µM; P11712; recombinant CYP2C9, luciferin-H conversion, luminescence; active compounds read high; factor 1 = untreated enzyme, 0 = blocked; 96,000 tested, 1.4% active;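 active = activation factor of 2 or more for CYP2C9 at a 5 µM dose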;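 note: 0 = sulfaphenazole-blocked wells and 1 = vehicle-only wells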
Target sequence (P11712 whole entry, looked up): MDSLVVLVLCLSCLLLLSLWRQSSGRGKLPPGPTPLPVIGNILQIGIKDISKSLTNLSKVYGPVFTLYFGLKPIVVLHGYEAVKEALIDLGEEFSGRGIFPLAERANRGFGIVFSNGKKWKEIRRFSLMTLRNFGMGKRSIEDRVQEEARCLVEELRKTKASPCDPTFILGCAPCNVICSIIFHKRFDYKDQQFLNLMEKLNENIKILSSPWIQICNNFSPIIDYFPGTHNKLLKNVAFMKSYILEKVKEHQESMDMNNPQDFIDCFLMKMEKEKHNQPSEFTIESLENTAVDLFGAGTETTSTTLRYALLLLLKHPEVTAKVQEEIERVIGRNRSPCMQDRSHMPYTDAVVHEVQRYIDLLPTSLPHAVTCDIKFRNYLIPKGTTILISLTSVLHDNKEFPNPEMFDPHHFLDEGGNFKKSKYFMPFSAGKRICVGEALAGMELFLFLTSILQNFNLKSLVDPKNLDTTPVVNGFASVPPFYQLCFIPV
CYP2C9 inh: blocks human cytochrome P450 2C9. inhibition, % at 5 µM. CYP2C9 Supersomes, luciferin-H conversion, luminescence. P11712. 96,000 tested, 20% active;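 active = blocking of liver enzyme CYP2C9 beyond about 50% at 5 µM, limit read from the data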
Measles CPE: protection of cells from measles virus; Measles virus-infected cells, CPE protection, absorbance; protection (pct of control), % at 4 µM; 140,000 tested, 1.5% active; in the data active = protection mostly above about 24%, no sharp cut-off; inactive = mostly below about 26%
An asterisk follows results filed as active; / = no result shown. Shown are actives, neighbours in structure and some others; about 22% of the full set was active somewhere.

SMILES	CYP2C19 activ	CYP2C19 inhib	CYP2C9 activ	CYP2C9 inh	Measles CPE
O=C(COC(=O)Cc1cn2ccsc2n1)NCc1ccc2c(c1)OCO2	0.9	5	0.8	25	18
O=C(COC(=O)CCS(=O)(=O)c1ccc(Cl)cc1)NC1CCCCC1	0.9	8	1	-4	2
CCC(OC(=O)C(NC(=O)c1ccccc1)c1ccccc1)C(=O)Nc1cc(C)on1 (configuration not stated)	0.7	28	0.7	32	47*
CCOC(=O)C1=C(C)OC(N)=C(C#N)C1c1ccsc1 (configuration not stated)	0.4	63*	0.8	21	6
COc1ccc(-n2c(Cc3cccn3C)nnc2SCC(=O)Nc2ccc(Cl)cc2)cc1	0.6	37	0.1	85*	19
CC12COC3(C(=O)Nc4ccc(Cl)cc4)CC1CCC32C (configuration not stated)	/	/	/	/	15
COc1ccc(S(=O)(=O)N2CCCCCC2)cc1N(C)S(=O)(=O)c1ccc(C)cc1	/	/	/	/	14
CC(=O)NCC(=O)OCC(=O)c1ccc(C)c(C)c1	0.8	20	1.1	-13	12
O=c1c2cccc3c2c(nn1CN1CCOCC1)-c1ccccc1-3	1.1	-11	0.9	8	59*
CCn1c(SCC(=O)c2cc(OC)ccc2OC)nnc1C(C)C	0	99*	0.6	41	16
Nn1cc(-c2ccccc2)nc1SCC(=O)Nc1ccc2c(c1)OCO2	/	/	/	/	10
CCOC(=O)N/N=C/c1ccccc1OCc1ccc(Cl)cc1	/	/	/	/	3
COc1ccccc1OCC(=O)Nc1ccc(C(N)=O)cc1	0.9	7	0.8	19	31
CCOc1cccc(-c2nnc3sc(-c4cccs4)nn23)c1	0.4	60*	0.4	58*	6
N=C(N)N1CCc2ccccc2C1	/	/	/	/	10
COc1ccc(S(=O)(=O)NC2(C(F)(F)F)N=C(c3ccccc3)NC2=O)cc1 (configuration not stated)	/	/	/	/	4
CN(/N=C/c1ccncc1)c1cnn(-c2ccc(F)c(Cl)c2)c(=O)c1Cl	0.1	91*	0.1	93*	10
C[N+]1(C2CCC3CCCC2C3O)CCCC1 (configuration not stated)	/	/	/	/	9
N#CC1=C(N)SC(N)=C(C#N)C1c1ccoc1	0.9	10	0.7	35	6
CCOc1ccc(NC(=O)CCSc2nc3c(c(CC)c2C#N)C(=O)CC(C)(C)C3)cc1	0.1	90*	0.1	90*	21
CC(=O)c1c(C)[nH]c(C(=O)CSc2nc3ccccc3c(=O)n2CCCN2CCOCC2)c1C	0.3	69*	0.3	66*	5
COc1cccc(C(=O)Nc2ccccc2)c1	0.7	31	1	-2	17
COc1ccc(CNc2oc(COc3ccccc3)nc2C#N)cc1	0.5	53*	0.3	66*	23
CCOC(=O)CSc1nnc(-c2ccccc2)o1	/	/	/	/	27
CCOC(=O)c1cc(C)n(S(=O)(=O)c2ccc(C)cc2)c1C	1.2	-19	0.9	6	14
SMILES	CYP2C19 activ	CYP2C19 inhib	CYP2C9 activ	CYP2C9 inh	Measles CPE
COc1ccccc1NC(=O)C1=C(C)NC2=C(C(=O)CCC2)C1c1ccc2c(c1)OCO2 (configuration not stated)	0.4	63*	0.5	47	15
O=C(CCS(=O)(=O)c1ccc(Cl)cc1)N1CCN(S(=O)(=O)c2cccs2)CC1	/	/	/	/	21
Cn1nc(C(=O)NCCN2CCOCC2)c2ccccc2c1=O	1	4	1	3	21
O=C1C2C3C=CC([C@@H]2C(=O)N1c1nccs1)C31CC1 (some centres not stated)	0.2	76*	0.9	9	6
CC(=O)Nc1cccc(-c2nnc(SCc3ccccc3C#N)n2C)c1	0.4	62*	1.1	-6	3
CCC(=O)NC(=S)Nc1cccc(Cl)c1N1CCCCC1	1	2	0.9	8	4
O=C(NN=C1CCCCCC1)c1c[nH]c2ccccc12	/	/	/	/	7
CCOC(=O)c1nc(-c2ccccc2)oc1N(C)C	1.1	-10	1.2	-23	15
COc1coc(/C=C/C(=O)O)cc1=O	/	/	/	/	2
Cc1nc2ccccn2c1C(=O)NNS(=O)(=O)c1ccc(C(C)(C)C)cc1	/	/	/	/	17
COc1ccccc1N1CCN(C(CNS(=O)(=O)c2cccs2)c2cccnc2)CC1 (configuration not stated)	0.4	57*	0.9	14	6
CCOC(=O)c1cnc(-c2cccc(OC)c2)[nH]c1=O	1	4	0.6	36	8
Cc1nc(-c2cccc(NS(=O)(=O)c3cccc4ccccc34)c2)cs1	0	98*	1.1	-6	27
CC(C)(C)c1nc2c(Br)cc(Br)cc2c(=O)o1	/	/	/	/	3
O=C(CSc1nnc2sc3ccccc3n12)NCc1ccco1	0.8	22	2.9*	-186	10
O=C1CN(C(=O)c2ccc(Br)o2)C(c2ccc(F)cc2)c2cc(Cl)ccc2N1 (configuration not stated)	0.6	36	0.3	73*	18
CC(C)C(=O)Nc1cccc(C(=O)Nc2nnc(C(C)(C)C)s2)c1	1.1	-5	0.8	19	5
O=C(CSc1nc2ccccc2o1)Nc1nc2ccc(Br)cc2s1	0.1	94*	0.2	81*	25
CC1=C(C(=O)OCC(C)C)C(c2cc3c(cc2Br)OCO3)NC(=O)N1C (configuration not stated)	0.2	84*	0.3	72*	6
CCOC(=O)CSc1nc(C(C)(C)C)cc(C(F)(F)F)c1C#N	1.1	-12	0.5	49	9
O=C(CSc1nnc(-c2cnccn2)n1Cc1ccco1)c1ccc(Cl)cc1	0.7	27	0.4	59*	17
CC1CCc2nn(CC(=O)NCc3ccc(F)cc3)cc2C1 (configuration not stated)	0.1	90*	0.5	47	2
O=C(Nc1ccccc1)NC1(C(=O)NCc2ccco2)CCCCC1	0.9	15	0.6	40	4
CC(=O)Nc1ccc(-c2nnc(SCc3ccccc3C#N)n2C)cc1	1.2	-16	1	2	24*
COc1cc(CC(=O)NCc2ccc3c(c2)OCO3)cc(OC)c1OC	0.3	74*	1.1	-11	4
CC(Oc1ccc(Cl)cc1)c1ccnn1S(=O)(=O)c1ccc(Cl)cc1 (configuration not stated)	0.7	30	0.2	82*	8
O=C(Nc1cc(Cl)cc(Cl)c1)C1CCC(=O)N1Cc1ccccc1Cl (configuration not stated)	0	96*	0.1	91*	15

Screening data (PubChem BioAssay)
